# In PubChem BioAssay:
# Active and inactive are the calls of the source.
# What was measured:
# [1] = optical density shifts of acrAB sulA E. coli – strain DRC41, OD650, 48 h, E. coli filamentation inducer project, primary screen (AID 1152); conditions: higher = more signal, called active from +8 up or from −8 down;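 also: E. coli MC1000 strain DRC41 lacking acrAB efflux pump and sulA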
# [2] = probe aLefty1 binding on compound microarray – biochemical, small-molecule microarray, 635/667 nm fluorescence, primary screen (AID 1153); conditions: higher = more signal;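 also: score merges spot fluorescence with signal-to-noise ratio from the scanned slide images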
# [3] = plasmodial surface anion channel blockers, osmotic lysis – cell-based, P. falciparum Indochina, OD700, 1 h, primary screen (AID 1154); conditions: P. falciparum Indochina infected RBC osmotic lysis, higher = more signal, called active from +8 up or from −8 down
# [4] = plasmodial surface anion channel blockers, osmotic lysis – cell-based, P. falciparum Indochina, OD700, 2 h, primary screen (AID 1155);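 also: lysis reports solute entry through the parasite surface anion channel PSAC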; conditions: P. falciparum Indochina infected erythrocytes, higher = more signal, called active from +8 up or from −8 down
# [5] = changes in parasitized red cell lysis, either direction – P. falciparum Indochina, OD700, 3 h, PSAC antagonist project, primary screen (AID 1156); conditions: P. falciparum-infected erythrocytes, osmotic lysis, higher = more signal, called active from +8 up or from −8 down
# [6] = plasmodial surface anion channel blockers, osmotic lysis – cell-based, P. falciparum Indochina, OD700, 18 h, primary screen (AID 1157); conditions: P. falciparum Indochina infected erythrocytes, osmotic lysis OD700, 18 h; higher = more signal, called active from +8 up or from −8 down
# [7] = S6 kinase pathway phospho-S6 level changes – cell-based, A549, cytoblot, luminescence, serum-stimulated, primary screen (AID 1158); conditions: 5 h, higher = more signal;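 also: serum-stimulated A549 lung adenocarcinoma cells; signal is phosphorylated S6 detected by cytoblot immunostaining with HRP secondary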
# [8] = molecular target: NADPH oxidase 2 (Homo sapiens) (UniProt P04839); test: compounds shifting NOX2 Amplex Red fluorescence – cell-based, HEK293-NOX2, PMA-stimulated, NOX inhibitor project, primary screen (AID 1159); conditions: 45 min, higher = more signal, called active from +8 up or from −8 down; also: test concentration not given here
# NADPH oxidase 2 (Homo sapiens), sequence (P04839 whole entry, looked up): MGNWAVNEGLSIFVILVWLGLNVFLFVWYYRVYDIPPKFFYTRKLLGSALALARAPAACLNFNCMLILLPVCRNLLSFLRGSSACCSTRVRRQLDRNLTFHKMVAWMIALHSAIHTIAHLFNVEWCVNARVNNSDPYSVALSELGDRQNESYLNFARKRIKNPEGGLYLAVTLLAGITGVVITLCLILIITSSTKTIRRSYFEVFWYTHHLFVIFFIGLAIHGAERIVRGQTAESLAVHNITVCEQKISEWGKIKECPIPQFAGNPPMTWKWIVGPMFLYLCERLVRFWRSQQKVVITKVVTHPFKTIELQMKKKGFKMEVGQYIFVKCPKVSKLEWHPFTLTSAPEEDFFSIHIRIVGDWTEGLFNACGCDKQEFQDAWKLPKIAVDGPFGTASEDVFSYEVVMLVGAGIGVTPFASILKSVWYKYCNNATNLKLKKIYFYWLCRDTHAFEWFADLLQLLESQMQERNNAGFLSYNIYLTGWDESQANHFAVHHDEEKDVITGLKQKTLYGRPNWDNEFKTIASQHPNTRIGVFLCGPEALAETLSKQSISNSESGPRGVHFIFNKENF
# [9] = molecular target: NADPH oxidase 4 (Homo sapiens) (UniProt Q9NPH5); test: compounds shifting NOX4 Amplex Red fluorescence – cell-based, HEK293-NOX4, tetracycline-induced, NOX inhibitor project, primary screen (AID 1160); conditions: HEK293-NOX4, Amplex Red H2O2 fluorescence, 45 min; higher = more signal, called active from +8 up or from −8 down
# NADPH oxidase 4 (Homo sapiens), sequence (Q9NPH5 whole entry, looked up): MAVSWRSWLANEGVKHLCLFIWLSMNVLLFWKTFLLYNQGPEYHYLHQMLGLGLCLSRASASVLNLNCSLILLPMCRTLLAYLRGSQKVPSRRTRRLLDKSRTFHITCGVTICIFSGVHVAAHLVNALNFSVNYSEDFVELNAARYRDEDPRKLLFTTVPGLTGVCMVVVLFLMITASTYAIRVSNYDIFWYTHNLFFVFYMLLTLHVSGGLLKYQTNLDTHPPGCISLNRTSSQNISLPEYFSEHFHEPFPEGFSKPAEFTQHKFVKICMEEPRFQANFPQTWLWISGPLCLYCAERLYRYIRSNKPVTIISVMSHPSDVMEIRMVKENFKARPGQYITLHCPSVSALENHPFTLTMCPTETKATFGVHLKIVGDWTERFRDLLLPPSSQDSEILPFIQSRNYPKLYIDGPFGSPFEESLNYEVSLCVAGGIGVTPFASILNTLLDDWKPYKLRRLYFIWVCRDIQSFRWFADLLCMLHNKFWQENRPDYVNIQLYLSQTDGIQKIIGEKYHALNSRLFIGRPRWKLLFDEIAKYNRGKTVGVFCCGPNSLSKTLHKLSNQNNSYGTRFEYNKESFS
# [10] = molecular target: NADPH oxidase 5 (Homo sapiens) (UniProt Q96PH1); test: compounds shifting NOX5 Amplex Red fluorescence – cell-based, HEK293-NOX5, NOX inhibitor project, primary screen (AID 1161); conditions: HEK293-NOX5, ionomycin, 45 min, higher = more signal
# NADPH oxidase 5 (Homo sapiens), sequence (Q96PH1 whole entry, looked up): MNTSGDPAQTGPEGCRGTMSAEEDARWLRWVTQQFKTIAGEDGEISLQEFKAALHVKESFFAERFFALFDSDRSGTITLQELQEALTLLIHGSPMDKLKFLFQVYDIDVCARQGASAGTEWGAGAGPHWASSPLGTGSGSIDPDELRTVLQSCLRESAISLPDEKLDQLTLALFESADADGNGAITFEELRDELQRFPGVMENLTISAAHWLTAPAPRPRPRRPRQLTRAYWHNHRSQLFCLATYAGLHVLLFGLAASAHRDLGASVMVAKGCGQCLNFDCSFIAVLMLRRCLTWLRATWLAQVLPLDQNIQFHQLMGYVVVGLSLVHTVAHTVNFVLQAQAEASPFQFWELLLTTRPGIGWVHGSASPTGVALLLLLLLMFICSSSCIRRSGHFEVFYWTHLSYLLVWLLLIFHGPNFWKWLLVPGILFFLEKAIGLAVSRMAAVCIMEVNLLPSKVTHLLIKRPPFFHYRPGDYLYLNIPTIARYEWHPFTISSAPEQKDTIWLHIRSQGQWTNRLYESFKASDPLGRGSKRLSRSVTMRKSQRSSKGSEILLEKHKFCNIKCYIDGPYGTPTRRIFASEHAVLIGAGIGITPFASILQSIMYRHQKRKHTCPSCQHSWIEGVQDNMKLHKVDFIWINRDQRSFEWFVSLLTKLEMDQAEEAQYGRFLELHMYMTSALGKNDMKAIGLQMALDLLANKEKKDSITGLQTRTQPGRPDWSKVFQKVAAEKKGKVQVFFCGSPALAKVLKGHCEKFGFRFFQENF
# [11] = compound effects on lung adenocarcinoma cell viability – A549, calcein-AM fluorescence, 48 h, basal, profiling panel (AID 1162); conditions: higher = more signal; also: test concentration not given here
# [12] = compound effects on differentiated 3T3-L1 adipocyte viability – cell-based, 3T3-L1 adipocytes, calcein-AM fluorescence, 48 h, basal, profiling panel (AID 1163); conditions: 3T3-L1 adipocytes viability, higher = more signal; also: test concentration not given here
# [13] = compound effects on hepatocellular carcinoma cell viability – HepG2, calcein-AM fluorescence, 48 h, basal, profiling panel (AID 1164); conditions: higher = more signal; also: test concentration not given here
# [14] = compound effects on multiple myeloma cell viability – MM1S, calcein-AM fluorescence, 48 h, basal, profiling panel (AID 1165); conditions: higher = more signal; also: test concentration not given here
# [15] = calcein-AM signal in unstimulated myeloma cells – cell-based, calcein-AM fluorescence, 48 h, PK04 Diversity Set, profiling panel (AID 1166); conditions: RPMI8226 myeloma viability, higher = more signal;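 also: cells grown under basal conditions without added stimulus; test concentration not given here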
# [16] = JC-1 mitochondrial signal, unstimulated HepG2 cells – cell-based, JC-1 fluorescence, 24 h, 100 nL compound, profiling panel (AID 1167); conditions: HepG2 mitochondrial potential, higher = more signal; also: test concentration not given here
# [17] = JC-1 mitochondrial signal, unstimulated adipocytes – cell-based, JC-1 fluorescence, 3T3-L1 adipocytes, 24 h, 100 nL compound, profiling panel (AID 1168); conditions: JC-1 mitochondrial fluorescence, higher = more signal, called active from +8 up or from −8 down; also: test concentration not given here
# [18] = JC-1 mitochondrial signal, unstimulated myeloma cells – cell-based, JC-1 fluorescence, RPMI8226, 24 h, 100 nL compound, profiling panel (AID 1169); conditions: JC-1 mitochondrial potential fluorescence, higher = more signal; also: test concentration not given here
# [19] = JC-1 mitochondrial signal, unstimulated MM1S myeloma – cell-based, JC-1 fluorescence, 24 h, 100 nL compound, profiling panel (AID 1170); conditions: MM1S mitochondrial potential, higher = more signal; also: test concentration not given here
# [20] = resazurin metabolic signal in A549 cells – cell-based, resazurin fluorescence, 24 h, PK04 Diversity Set, profiling panel (AID 1171); conditions: A549 viability, higher = more signal, called active from +8 up or from −8 down; also: test concentration not given here
Compound,z-score [1],composite z-score [2],z-score [3],z-score [4],z-score [5],z-score [6],z-score [7],z-score [8],z-score [9],z-score [10],z-score [11],z-score [12],z-score [13],z-score [14],z-score [15],z-score [16],z-score [17],z-score [18],z-score [19],z-score [20]
COC(=O)Cn1c(C(=O)N(C)C)cc2c1C[C@H]1CN(C(=O)c3ccccc3)[C@@](Cc3ccc(OC)cc3)(C(=O)OC)[C@@H]21,-1.35 (inactive),0.546,2.81 (inactive),0.765 (inactive),1.04 (inactive),0.765 (inactive),-0.62,0.494 (inactive),-0.539 (inactive),0.813,-0.199,-0.714,0.496,0.611,-0.734,3.44,-0.881 (inactive),-0.329,-1.36,-0.31 (inactive)
COc1cc2c(cc1O)C(c1ccc(CN3CCCC3)cc1)N(Cc1ccc([N+](=O)[O-])o1)CC2 (stereo not given),-0.715 (inactive),-0.257,23.1 (active),7.28 (inactive),-0.176 (inactive),0.818 (inactive),-0.683,-3.89 (inactive),-2.56 (inactive),-3.64,-0.731,0.0389,0.0023,0.279,-0.0679,-2.18,-2.19 (inactive),0.733,-0.307,-0.679 (inactive)
C=CCC(OC(C)=O)[C@@H]1[C@@H](N(Cc2cc3ccccc3o2)C(=O)Cc2ccc(OC)cc2)c2cc(OCCCO)ccc2N1C(=O)Cc1ccc2ccccc2c1 (stereo not given in full),-0.476 (inactive),0.152,2.63 (inactive),-0.005 (inactive),1.35 (inactive),0.308 (inactive),0.638,-0.282 (inactive),-0.427 (inactive),1.21,0.583,0.592,-0.118,0.0786,-0.929,2.27,-0.315 (inactive),0.00245,-0.692,-1.16 (inactive)
CCCCN1CC=CC23O[C@@H]4/C=C\CCC(C)OC(=O)C4[C@H]2C(=O)N(C(C)CO)[C@@H]3C1=O (stereo not given in full),0.0581 (inactive),-0.331,1.82 (inactive),-0.0918 (inactive),1.19 (inactive),0.16 (inactive),-0.0969,0.809 (inactive),-0.42 (inactive),1.27,-0.425,-0.708,0.201,0.646,-0.474,-0.318,-0.382 (inactive),-0.726,-1.13,-0.016 (inactive)
CC(=O)NCCCC[C@@H]1NC(=O)[C@@H]2C[C@H](C(=O)NCCCCCC[N+](C)(C)C)[C@H](c3ccc(O)cc3)N2C1=O,-0.303 (inactive),0.102,1.5 (inactive),0.0681 (inactive),-3.5 (inactive),0.0574 (inactive),-0.879,0.881 (inactive),0.983 (inactive),0.139,0.131,-0.348,-0.611,0.258,-0.539,-1.33,0.164 (inactive),0.169,-0.5,-0.557 (inactive)
COc1cccc(OC)c1C(=O)O[C@H]1[C@@H]2OC(=O)[C@H](Cc3cccc(Br)c3)C/C=C/C[C@@H](Cc3cccc(Br)c3)C(=O)O[C@H]2[C@@H](OC)O[C@@H]1CO,-0.899 (inactive),-0.0559,3.18 (inactive),-0.0392 (inactive),-1.53 (inactive),0.581 (inactive),0.0487,-0.443 (inactive),-0.0533 (inactive),0.955,-0.144,0.0726,-0.215,-2.6,-3.88,-3.42,-0.819 (inactive),-0.735,-0.211,-0.952 (inactive)
CC(C)C[C@@H]1NC(=O)[C@H]2C[C@@H](C(=O)NCCCCCCNC(=O)CS)[C@@H](c3ccc(O)cc3)N2C1=O,0.13 (inactive),-0.0603,7.66 (inactive),0.64 (inactive),1.4 (inactive),-0.0166 (inactive),0.795,1.64 (inactive),0.633 (inactive),0.755,-0.889,0.197,-0.301,-0.397,0.266,-1.74,0.193 (inactive),0.486,-5.59e-05,0.0225 (inactive)
CCCC[C@H]1OB(O)C[C@H]2C1=C(COC)C[C@H]1C(=O)C=CC(=O)[C@H]12,0.685 (inactive),-0.188,1.09 (inactive),0.272 (inactive),0.224 (inactive),0.231 (inactive),0.0946,-0.235 (inactive),-0.663 (inactive),-0.477,0.2,-0.0373,-0.0926,-3.25,-2.35,-2.01,-1.46 (inactive),-0.59,-0.898,-0.347 (inactive)
C=CCC(OC(C)=O)[C@@H]1[C@@H](N(Cc2ccc(-c3cccc(C(F)(F)F)c3)o2)C(=O)Cc2ccc(F)cc2)c2cc(OCCCO)ccc2N1C(=O)c1ccc2ccccc2n1 (stereo not given in full),-0.994 (inactive),-0.024,1.53 (inactive),-0.0905 (inactive),-0.592 (inactive),0.0644 (inactive),-0.47,0.249 (inactive),0.919 (inactive),1.13,0.0993,0.639,0.722,-0.911,-0.733,2.09,0.484 (inactive),-0.134,0.143,0.14 (inactive)
